Records with an inconclusive call do not appear. Activity calls are given as the source filed them. Unless noted, calls follow the shape of the dose curve; as a rule, active = well fitted curve in the direction sought with a large enough effect in the repeat runs; inconclusive = weak or mixed curves; inactive = flat fitted curve, though single readings scatter.
Assays:
[1] = qHTS assay to test for compound auto fluorescence at 535 nm (green) in HEK293 cells (AID 720680)
[2] = qHTS assay to test for compound auto fluorescence at 460 nm (blue) in HEK293 cell free culture (AID 720681)
Summary of the method: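 Blue fluorescence (Ex 405/Em 460 nm, triamterene-equivalent) was read immediately after pin transfer of compound or DMSO into medium (DMEM, 10% FBS) without cells.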

[3] = qHTS assay to test for compound auto fluorescence at 535 nm (green) in HEK293 cell free culture (AID 720682)
Summary of the method: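 Read-out: 485/535 nm fluorescence intensity, calibrated against fluorescein. Medium only (DMEM + 10% FBS, no cells); test compound or DMSO vehicle added by pintool before plate reading.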

[4] = qHTS assay to test for compound auto fluorescence at 590 nm (red) in HEK293 cell free culture (AID 720683)
Summary of the method: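 Red-channel autofluorescence of compounds in culture medium (DMEM, 10% FBS), no cells, measured at 540/590 nm. Rose Bengal sodium is the reference fluorophore for equivalence.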

[5] = qHTS assay to test for compound auto fluorescence at 590 nm (red) in HepG2 cell free culture (AID 720684)
Summary of the method: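 Plate contents were MEM with 10% FBS plus test compound or DMSO, no cells. Fluorescence was recorded with 540 nm excitation and 590 nm emission.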

[6] = qHTS assay to test for compound auto fluorescence at 460 nm (blue) in HepG2 cell free culture (AID 720685)
Summary of the method: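 Compound (23 nL) or DMSO pinned into cell-free MEM with 10% FBS; blue fluorescence read at 405/460 nm excitation/emission, expressed as auto-fluorescence equivalency to triamterene.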

[7] = qHTS assay to test for compound auto fluorescence at 535 nm (green) in HepG2 cell free culture (AID 720686)
[8] = qHTS assay to test for compound auto fluorescence at 460 nm (blue) in HepG2 cells (AID 720687)
Summary of the method: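 Blue-channel autofluorescence (Ex/Em 405/460 nm, triamterene-equivalent) was measured after 1 hr compound exposure at 37 C, 5% CO2. Cells were HepG2, plated overnight at 37 C in MEM plus 10% FBS.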

[9] = target: Glucocorticoid receptor (Homo sapiens) (UniProt P04150); test: qHTS assay to identify small molecule agonists of the glucocorticoid receptor (GR) signaling pathway (AID 720691; active = well fitted activation curve with a large enough effect in the signal ratio in the repeat runs, not every such curve was filed as active; the % refers to the signal ratio)
Glucocorticoid receptor (Homo sapiens), sequence (P04150 whole entry, looked up): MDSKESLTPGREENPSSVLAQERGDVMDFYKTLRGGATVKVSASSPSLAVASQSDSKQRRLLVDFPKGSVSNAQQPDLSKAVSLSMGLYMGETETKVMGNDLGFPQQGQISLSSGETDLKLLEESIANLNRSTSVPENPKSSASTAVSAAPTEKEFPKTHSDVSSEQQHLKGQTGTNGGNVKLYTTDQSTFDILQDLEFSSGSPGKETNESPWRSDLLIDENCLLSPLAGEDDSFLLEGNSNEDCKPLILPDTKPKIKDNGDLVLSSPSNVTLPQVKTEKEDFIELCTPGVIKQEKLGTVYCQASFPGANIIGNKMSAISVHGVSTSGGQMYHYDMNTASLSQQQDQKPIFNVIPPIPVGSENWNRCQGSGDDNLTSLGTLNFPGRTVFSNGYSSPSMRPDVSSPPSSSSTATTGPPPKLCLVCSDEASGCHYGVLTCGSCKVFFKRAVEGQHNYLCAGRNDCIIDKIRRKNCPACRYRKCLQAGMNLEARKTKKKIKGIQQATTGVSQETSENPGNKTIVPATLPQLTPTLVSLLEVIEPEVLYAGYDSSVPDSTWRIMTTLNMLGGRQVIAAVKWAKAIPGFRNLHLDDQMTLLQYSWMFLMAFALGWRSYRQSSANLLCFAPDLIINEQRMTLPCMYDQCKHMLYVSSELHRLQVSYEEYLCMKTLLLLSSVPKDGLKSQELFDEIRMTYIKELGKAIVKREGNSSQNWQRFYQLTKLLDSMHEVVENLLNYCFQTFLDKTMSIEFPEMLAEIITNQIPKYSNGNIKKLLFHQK
Summary of the method: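 Fluorescence intensity from LiveBLAzer B/G FRET substrate (2 h, room temperature) reports beta-lactamase expression driven by the glucocorticoid response element in GR-bla HeLa cells after 18 h compound exposure at 37 C.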
% is scaled to controls: 0 for no effect and ±100 for the full control effect.

CC(C)(CC(=O)O)C(=O)O
inactive: outcome [1] | outcome [2] | outcome [3] | outcome [4] | outcome [5] | outcome [6] | outcome [7] | outcome [8]

CC(C)c1cc2c(cc1S(=O)(=O)O)[C@@]1(C)CCC[C@@](C)(C(=O)O)[C@@H]1CC2
inactive: outcome [1] | outcome [2] | outcome [3] | outcome [4] | outcome [5] | outcome [6] | outcome [7] | outcome [8]

CC(C)(c1ccc(O)cc1)c1ccc(O)cc1
inactive: outcome [1] | outcome [2] | outcome [3] | outcome [4] | outcome [5] | outcome [6] | outcome [7] | outcome [8]

NCCc1cnc[nH]1
inactive: outcome [1] | outcome [2] | outcome [3] | outcome [4] | outcome [5] | outcome [6] | outcome [7] | outcome [8]

N=C(N)c1ccc2cc(OC(=O)c3ccc(N=C(N)N)cc3)ccc2c1
inactive: outcome [1] | outcome [2] | outcome [3] | outcome [4] | outcome [5] | outcome [6] | outcome [7] | outcome [8]

CC(C(=O)O)c1ccc(CC2CCCC2=O)cc1 (stereo not drawn)
inactive: outcome [1] | outcome [2] | outcome [3] | outcome [4] | outcome [5] | outcome [6] | outcome [7] | outcome [8]

COCCCOCCCOC
inactive: outcome [1] | outcome [2] | outcome [3] | outcome [4] | outcome [5] | outcome [6] | outcome [7] | outcome [8]

COc1c(N2C[C@@H]3CCCN[C@@H]3C2)c(F)cc2c(=O)c(C(=O)O)cn(C3CC3)c12
inactive: outcome [1] | outcome [2] | outcome [3] | outcome [4] | outcome [5] | outcome [6] | outcome [7] | outcome [8]

NC(=O)c1cn(Cc2c(F)cccc2F)nn1
inactive: outcome [1] | outcome [2] | outcome [3] | outcome [4] | outcome [5] | outcome [6] | outcome [7] | outcome [8]

CCC(C)C1CCCCC1=O (stereo not drawn)
inactive: outcome [1] | outcome [2] | outcome [3] | outcome [4] | outcome [5] | outcome [6] | outcome [7] | outcome [8]

CC[N+](C)(C)c1cccc(O)c1
inactive: outcome [1] | outcome [2] | outcome [3] | outcome [4] | outcome [5] | outcome [6] | outcome [7] | outcome [8]

C=C(C)C(=O)OCCCCCCCC(C)C
inactive: outcome [1] | outcome [2] | outcome [3] | outcome [4] | outcome [5] | outcome [6] | outcome [7] | outcome [8] | Potency [9]

CC(=O)CC(C)(C)C1CCCCC1
inactive: outcome [1] | outcome [2] | outcome [3] | outcome [4] | outcome [5] | outcome [6] | outcome [7] | outcome [8]

O=S(O)CO
inactive: outcome [1] | outcome [2] | outcome [3] | outcome [4] | outcome [5] | outcome [6] | outcome [7] | outcome [8]

COc1cc(C(=O)N2CCCCCCC2)cc(OC)c1OC
inactive: outcome [1] | outcome [2] | outcome [3] | outcome [4] | outcome [5] | outcome [6] | outcome [7] | outcome [8]

C=C[Si](OC(=C)C)(OC(=C)C)OC(=C)C
inactive: outcome [1] | outcome [2] | outcome [3] | outcome [4] | outcome [5] | outcome [6] | outcome [7] | outcome [8]

COC(=O)[C@@H](N)Cc1ccc(O)c(O)c1
inactive: outcome [1] | outcome [2] | outcome [3] | outcome [4] | outcome [5] | outcome [6] | outcome [7] | outcome [8]

C=C1CC[C@H]2C[C@@H]1C2(C)C
inactive: outcome [1] | outcome [2] | outcome [3] | outcome [4] | outcome [5] | outcome [6] | outcome [7] | outcome [8]

CCN1CCC[C@H]1CNC(=O)c1c(O)c(Cl)cc(Cl)c1OC
inactive: outcome [1] | outcome [2] | outcome [3] | outcome [4] | outcome [5] | outcome [6] | outcome [7] | outcome [8]

CC(C)CNCC(C)C
inactive: outcome [1] | outcome [2] | outcome [3] | outcome [4] | outcome [5] | outcome [6] | outcome [7] | outcome [8]

CCCCCSCCCCC
inactive: outcome [1] | outcome [2] | outcome [3] | outcome [4] | outcome [5] | outcome [6] | outcome [7] | outcome [8]

CC(C)(C)NCCNC(C)(C)C
inactive: outcome [1] | outcome [2] | outcome [3] | outcome [4] | outcome [5] | outcome [6] | outcome [7] | outcome [8]

CCCCCCCCS(=O)(=O)Cl
inactive: outcome [1] | outcome [2] | outcome [3] | outcome [4] | outcome [5] | outcome [6] | outcome [7] | outcome [8] | Potency [9]

CCCCCOC(=O)CCCCC
inactive: outcome [1] | outcome [2] | outcome [3] | outcome [4] | outcome [5] | outcome [6] | outcome [7] | outcome [8] | Potency [9]

Cc1c(O)cccc1O
inactive: outcome [1] | outcome [2] | outcome [3] | outcome [4] | outcome [5] | outcome [6] | outcome [7] | outcome [8]

CCOC(=O)c1cccc(N)c1
inactive: outcome [1] | outcome [2] | outcome [3] | outcome [4] | outcome [5] | outcome [6] | outcome [7] | outcome [8]

Nc1cc(=O)[nH]c(N)n1
inactive: outcome [1] | outcome [2] | outcome [3] | outcome [4] | outcome [5] | outcome [6] | outcome [7] | outcome [8]

O=C1NC(=O)[C@@]2(CCOc3ccc(F)cc32)N1
inactive: outcome [1] | outcome [2] | outcome [3] | outcome [4] | outcome [5] | outcome [6] | outcome [7] | outcome [8]

OC[C@]1(O)OC[C@@H](O)[C@H](O)[C@@H]1O
inactive: outcome [1] | outcome [2] | outcome [3] | outcome [4] | outcome [5] | outcome [6] | outcome [7] | outcome [8]

CCCCCCCCCCCCCC=O
inactive: fluorescence, % of fluorescein [1] 0.0656% [at 3.72 µM] | fluorescence, % of fluorescent control [2] -0.0434% [at 3.72 µM] | activity change [3] -0.0074% [at 3.72 µM] | fluorescence, % of fluorescent control [4] 0.0516% [at 3.72 µM] | fluorescence, % of Rose Bengal [5] 0.0058% [at 3.72 µM] | fluorescence, % of fluorescent control [6] -0.0093% [at 3.72 µM] | fluorescence, % of fluorescein control [7] 0.0349% [at 3.72 µM] | fluorescence, % of fluorescent control [8] -0.0327% [at 3.72 µM]

Source: PubChem BioAssay (Tox21)
